# PubChem BioAssay (EPA / NIEHS)
# Active and inactive are the calls of the source. How the source made its calls: active means hit-call score of the fitted dose curve at least 0.9, where 1 is the maximum; inactive means score below 0.9.
# Test: CCTE_Shafer_MEA_dev_mutual_information_norm: CCTE's Neural Network Formation Assay for Mutual Information Normalization, Shafer Lab (AID 2284091);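 on AC50: potency is for a decrease in mutual information relative to DMSO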
# Method: CCTE_Shafer_MEA_dev assay is conducted using Axion Biosystems 48 well microelectrode array (MEA) plates and Maestro recording system. Each well of the MEA plate contains a grid of 16 microelectrodes embedded in the culture surface. Electrically active cells, such as neurons, can be cultured over the electrodes, and electrical activity in these cells can be recorded extracellularly. The spontaneous firing of neurons is captured from each electrode on a microsecond timescale providing both temporally and spatially precise data. […] The CCTE_Shafer_MEA_dev assay uses primary cultures of rat cortical neurons. Recordings are made on days post-plating 5, 7, 9 and 12. As these cultures mature over time, neural networks develop functional activity and form cohesive networks in which electrical activity can be highly coordinated. CCTE_Shafer_MEA_dev_mutual_information_norm is 1 of 19 assay components of the CCTE_Shafer_MEA_dev assay. It is a measure of shared information between electrodes during a recording in a microelectrode array (MEA) using Axion Biosystems Maestro 768 channel amplifier with the AxIS adaptive spike detector. To collapse across multiple recordings made on days post-plating 5, 7, 9 and 12, the trapezoidal area-under-the-curve of the component is calculated.Data from the assay component CCTE_Shafer_MEA_dev_mutual_information_norm was analyzed into 1 assay endpoint. This assay endpoint, CCTE_Shafer_MEA_dev_mutual_information_norm, was analyzed in the negative analysis fitting direction relative to DMSO as the negative control and baseline of activity. Using a type of functional reporter, gain or loss-of-signal activity can be used to understand electrical activity.
# On the day prior to culture, each well was coated thoroughly with 150 uL of 0.05% polyethyleneimine (PEI, Sigma Cat P3143) in 50 mM HEPES (Sigma Cat H7523) at a pH of 8. The plate was incubated at 37C for one hour. PEI was rinsed out with 500 uL of sterile water three times. Plates were stored at 4C until the day of culture. This culture was plated at a seeding density of 1.5 x 10^5 cells/well on a 48-well MEA plate, prepared as described above. Cells were administered via a 25 uL media/laminin ([…]; Sigma Cat L2020-1MG) drop directly onto the microelectrode array, as adding the cells with the laminin results in better attachment than pre-coating with laminin. After 2 hours, an additional 475 uL of cortical media was added and the cells returned to the incubator. Exposure starts at day 0 of plating and is continued over twelve days of network development until the experiment is terminated. Cells are fed with fresh medium on DIV 5 and 9, following the recordings on those days. The entire volume of media in the well is exchanged and any vehicle or compound treatment is renewed. Complete details are found in OP-NHEERL/ISTD/SBB/TJS/2015-03-r0 (available on request, email shafer.tim@epa.gov). Measurement of the electrical activity is non-invasive, and recordings can be made from the same plate over multiple different days of the culture. In cortical neurons, this allows for the measurement of extracellular action potentials over the period during which networks form in the MEA plate.
SMILES,outcome,AC50
F,inactive,–
CCc1ccccc1,inactive,–
C[C@@H]1CCO[C@H]2Cn3cc(C(=O)NCc4ccc(F)cc4F)c(=O)c(O)c3C(=O)N12,–,1.55 µM (active)
CC(=O)N[C@@H](CC(=O)O)C(=O)O,inactive,–
CC(C)O,inactive,–
CCCCCC=C(C)C(CC)CCO (configuration not stated),inactive,–
Brc1cc(Br)c(Oc2cc(Br)c(Br)cc2Br)cc1Br,inactive,–
c1ccc2c(c1)ccc1c3ccccc3ccc21,inactive,–
[O]=[V]([OH])([OH])[OH],–,4.55 µM (active)
CCCCCC(C)(CC)C(=O)NC (configuration not stated),inactive,–
C[C@@H]1CC[C@@H](C(C)(C)O)[C@H](O)C1,inactive,–
CC(C)c1nn(C(=O)NC(C)(C)C)c(=O)n1N,inactive,–
O=C1CC2(CCCC2)CC(=O)N1CCCCN1CCN(c2ncccn2)CC1,inactive,–
CC(CNC(=S)[S-])NC(=S)[S-].[Zn+2] (configuration not stated),–,4.05 µM (active)
BrC1CC(Br)CC(Br)CC(Br)CC(Br)CC(Br)C1 (configuration not stated),–,2.73 µM (active)
c1cc2c3c(c1)ccc1cccc(c13)C2,inactive,–
Cc1[nH]n(C)c(=O)c1C(=O)c1ccc(C(F)(F)F)cc1S(C)(=O)=O,inactive,–
